From article PMC12820563, “FoxP3 forms a head-to-head dimer in vivo and stabilizes its multimerization on adjacent microsatellites”
In all, about 16,000 sequences were measured (“rpm ratio (pull-down/input)”: median about 0.5, highest 2% from about 5.5 on). The full list was thinned out, with the highest values kept by preference.

target: T1, MBP-FoxP3dN (Mus musculus, UniProt Q99JB6 188-423); assay: PD-seq (MBP pull-down with sequencing); 20 mM Tris-HCl pH 7.5, 100 mM NaCl, 1.5 mM MgCl2, 0.4 uM protein, 0.1 uM dsDNA library, 30 min, room temperature, amylose pull-down; high values mean tight binding; settings: protein: recombinant; tags: His6-MBP; chain copies: 2; dsDNA, one strand shown
T1 sequence: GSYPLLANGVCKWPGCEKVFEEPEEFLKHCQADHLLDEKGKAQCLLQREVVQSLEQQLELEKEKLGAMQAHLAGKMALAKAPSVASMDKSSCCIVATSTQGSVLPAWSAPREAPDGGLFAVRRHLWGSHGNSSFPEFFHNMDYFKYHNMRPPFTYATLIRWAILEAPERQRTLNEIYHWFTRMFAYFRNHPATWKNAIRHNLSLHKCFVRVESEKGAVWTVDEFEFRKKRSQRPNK
In short: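 Amylose resin was used to capture complexes formed during 30 min at room temperature in Tris pH 7.5 buffer with NaCl and MgCl2 between 0.4 µM His6-MBP-tagged mouse FoxP3 or FoxP1 fragment lacking the N-terminus, expressed in E. coli, and 0.1 µM Klenow-filled double-stranded degenerate DNA library. After three washes, the DNA was released with proteinase K, barcoded by PCR and sequenced on Illumina. Binding is pooled-replicate reads-per-million enrichment, pull-down over input.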

How did the binding signal turn out when “GATGATTGTTCTCCCAGCTGATGAATTCTTTTTTTCGAGTAAACAAATTTTCCTAATCTTTCTGTTCAAGCGCCATCTAC” was run?
Its binding signal is 0.311 RPM ratio (pull-down/input).

“GATGATTGTTCTCCCAGCTGATGAATTTTGCAATTCGAGTAAACAAATTTTCCTAATCTTTCTGTTCAAGCGCCATCTAC” was tested. Which binding signal did it give?
The binding signal was 5.75 RPM ratio (pull-down/input).

“GATGATTGTTCTCCCAGCTGATGAATTTCTGGTGTCGAGTAAACAAATTTTCCTAATCTTTCTGTTCAAGCGCCATCTAC” was tested. Which binding signal did it give?
Its binding signal is 0.353 RPM ratio (pull-down/input).

“GATGATTGTTCTCCCAGCTGATGAATTAGGGGTTTCGAGTAAACAAATTTTCCTAATCTTTCTGTTCAAGCGCCATCTAC” was tested. Which binding signal did it give?
Its binding signal is 0.738 RPM ratio (pull-down/input).

Which binding signal does the source give for “GATGATTGTTCTCCCAGCTGATGAATTATATCTGTCGAGTAAACAAATTTTCCTAATCTTTCTGTTCAAGCGCCATCTAC” here?
Its binding signal is 0.544 RPM ratio (pull-down/input).

“GATGATTGTTCTCCCAGCTGATGAATTATTGCATTCGAGTAAACAAATTTTCCTAATCTTTCTGTTCAAGCGCCATCTAC” was tested. Which binding signal did it give?
The binding signal was 7.31 RPM ratio (pull-down/input).

With “GATGATTGTTCTCCCAGCTGATGAATTGTAAACATCGAGTAAACAAATTTTCCTAATCTTTCTGTTCAAGCGCCATCTAC” as the sequence, how does the binding signal read?
Its binding signal is 5.2 RPM ratio (pull-down/input).

With “GATGATTGTTCTCCCAGCTGATGAATTCACTAAATCGAGTAAACAAATTTTCCTAATCTTTCTGTTCAAGCGCCATCTAC” as the sequence, how does the binding signal read?
Its binding signal is 0.211 RPM ratio (pull-down/input).

With “GATGATTGTTCTCCCAGCTGATGAATTGAGACTTTCGAGTAAACAAATTTTCCTAATCTTTCTGTTCAAGCGCCATCTAC” as the sequence, how does the binding signal read?
The binding signal was 1.22 RPM ratio (pull-down/input).

How did the binding signal turn out when “GATGATTGTTCTCCCAGCTGATGAATTTGTTTGGTCGAGTAAACAAATTTTCCTAATCTTTCTGTTCAAGCGCCATCTAC” was run?
The binding signal was 7.49 RPM ratio (pull-down/input).

With “GATGATTGTTCTCCCAGCTGATGAATTGCTAACTTCGAGTAAACAAATTTTCCTAATCTTTCTGTTCAAGCGCCATCTAC” as the sequence, how does the binding signal read?
Its binding signal is 0.723 RPM ratio (pull-down/input).

“GATGATTGTTCTCCCAGCTGATGAATTCTCAGCATCGAGTAAACAAATTTTCCTAATCTTTCTGTTCAAGCGCCATCTAC” was tested. Which binding signal did it give?
Its binding signal is 0.635 RPM ratio (pull-down/input).

Which binding signal does the source give for “GATGATTGTTCTCCCAGCTGATGAATTTCGCCTTTCGAGTAAACAAATTTTCCTAATCTTTCTGTTCAAGCGCCATCTAC” here?
The binding signal was 5.39 RPM ratio (pull-down/input).

“GATGATTGTTCTCCCAGCTGATGAATTGAGGACGTCGAGTAAACAAATTTTCCTAATCTTTCTGTTCAAGCGCCATCTAC” was tested. Which binding signal did it give?
Its binding signal is 0.248 RPM ratio (pull-down/input).

How did the binding signal turn out when “GATGATTGTTCTCCCAGCTGATGAATTGTTTATTTCGAGTAAACAAATTTTCCTAATCTTTCTGTTCAAGCGCCATCTAC” was run?
The binding signal was 6.99 RPM ratio (pull-down/input).

With “GATGATTGTTCTCCCAGCTGATGAATTCTTACGCTCGAGTAAACAAATTTTCCTAATCTTTCTGTTCAAGCGCCATCTAC” as the sequence, how does the binding signal read?
The binding signal was 0.256 RPM ratio (pull-down/input).

“GATGATTGTTCTCCCAGCTGATGAATTTTGCGATTCGAGTAAACAAATTTTCCTAATCTTTCTGTTCAAGCGCCATCTAC” was tested. Which binding signal did it give?
The binding signal was 2.4 RPM ratio (pull-down/input).

With “GATGATTGTTCTCCCAGCTGATGAATTTTTCAGTTCGAGTAAACAAATTTTCCTAATCTTTCTGTTCAAGCGCCATCTAC” as the sequence, how does the binding signal read?
The binding signal was 0.248 RPM ratio (pull-down/input).

For “GATGATTGTTCTCCCAGCTGATGAATTTGCTGACTCGAGTAAACAAATTTTCCTAATCTTTCTGTTCAAGCGCCATCTAC”, which binding signal is on record?
The binding signal was 5.1 RPM ratio (pull-down/input).

For “GATGATTGTTCTCCCAGCTGATGAATTGGTCCACTCGAGTAAACAAATTTTCCTAATCTTTCTGTTCAAGCGCCATCTAC”, which binding signal is on record?
The binding signal was 0.387 RPM ratio (pull-down/input).

Which binding signal does the source give for “GATGATTGTTCTCCCAGCTGATGAATTTTGTTGGTCGAGTAAACAAATTTTCCTAATCTTTCTGTTCAAGCGCCATCTAC” here?
Its binding signal is 7.07 RPM ratio (pull-down/input).

How did the binding signal turn out when “GATGATTGTTCTCCCAGCTGATGAATTTCGCCATTCGAGTAAACAAATTTTCCTAATCTTTCTGTTCAAGCGCCATCTAC” was run?
Its binding signal is 5.04 RPM ratio (pull-down/input).

Which binding signal does the source give for “GATGATTGTTCTCCCAGCTGATGAATTGCTGTTATCGAGTAAACAAATTTTCCTAATCTTTCTGTTCAAGCGCCATCTAC” here?
Its binding signal is 2.06 RPM ratio (pull-down/input).

“GATGATTGTTCTCCCAGCTGATGAATTAATCTTGTCGAGTAAACAAATTTTCCTAATCTTTCTGTTCAAGCGCCATCTAC” was tested. Which binding signal did it give?
Its binding signal is 0.322 RPM ratio (pull-down/input).

“GATGATTGTTCTCCCAGCTGATGAATTGGGTGTCTCGAGTAAACAAATTTTCCTAATCTTTCTGTTCAAGCGCCATCTAC” was tested. Which binding signal did it give?
Its binding signal is 1.29 RPM ratio (pull-down/input).

How did the binding signal turn out when “GATGATTGTTCTCCCAGCTGATGAATTAGTAGGGTCGAGTAAACAAATTTTCCTAATCTTTCTGTTCAAGCGCCATCTAC” was run?
Its binding signal is 1.4 RPM ratio (pull-down/input).

With “GATGATTGTTCTCCCAGCTGATGAATTCTTGACTTCGAGTAAACAAATTTTCCTAATCTTTCTGTTCAAGCGCCATCTAC” as the sequence, how does the binding signal read?
Its binding signal is 0.38 RPM ratio (pull-down/input).

“GATGATTGTTCTCCCAGCTGATGAATTGATCAAGTCGAGTAAACAAATTTTCCTAATCTTTCTGTTCAAGCGCCATCTAC” was tested. Which binding signal did it give?
Its binding signal is 0.245 RPM ratio (pull-down/input).

“GATGATTGTTCTCCCAGCTGATGAATTGATTTATTCGAGTAAACAAATTTTCCTAATCTTTCTGTTCAAGCGCCATCTAC” was tested. Which binding signal did it give?
Its binding signal is 2.58 RPM ratio (pull-down/input).

Which binding signal does the source give for “GATGATTGTTCTCCCAGCTGATGAATTTACAACATCGAGTAAACAAATTTTCCTAATCTTTCTGTTCAAGCGCCATCTAC” here?
The binding signal was 1.26 RPM ratio (pull-down/input).

How did the binding signal turn out when “GATGATTGTTCTCCCAGCTGATGAATTAGTGCGATCGAGTAAACAAATTTTCCTAATCTTTCTGTTCAAGCGCCATCTAC” was run?
The binding signal was 0.851 RPM ratio (pull-down/input).

With “GATGATTGTTCTCCCAGCTGATGAATTGTAAAGATCGAGTAAACAAATTTTCCTAATCTTTCTGTTCAAGCGCCATCTAC” as the sequence, how does the binding signal read?
Its binding signal is 0.29 RPM ratio (pull-down/input).
